Source: PubChem BioAssay (Tox21)
Results filed as inconclusive are left out. Activity calls are given as the source filed them. Unless noted, calls follow the shape of the dose curve; as a rule, active = well fitted curve in the direction sought with a large enough effect in the repeat runs; inconclusive = weak or mixed curves; inactive = no such curve, though single readings can be large; an effect the other way counts as inactive or inconclusive.

Key:
[1] = qHTS assay to identify small molecule agonists of the hypoxia (HIF-1) signaling pathway (AID 1224846; active = well fitted activation curve with a large enough effect in the signal ratio in the repeat runs, not every such curve was filed as active; the % refers to the signal ratio)
Method in brief: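 Agonist mode reporter screen. ME-180 cells stably expressing bla under HRE control received test compounds in DMSO for 17 hrs (37C, 5% CO2), and beta-lactamase activity was then detected with the CCF4-AM FRET substrate.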

[2] = qHTS assay to identify small molecule agonists of H2AX - cell viability counter screen (AID 1224847; calls by dose curve; also: top concentration of the series differs between compounds; nearly all actives have a fitted effect of over 30% in size)
Method in brief: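 Compounds tested at 15 concentrations were incubated 3 hr at 37C with wild-type CHO-K1 cells; cellular ATP-based luminescence (CellTiter-Glo) indicated viability.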

[3] = qHTS assay to identify small molecule antagonists of the estrogen related receptor (ERR) signaling pathway from Tox21 library (AID 1224848); also: nearly all actives have a fitted effect of over 50% in size
Method in brief: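 First, 2,000 ERR cells per well were plated and held 6 h at 37 C/5% CO2. Next, compounds in DMSO were pinned in and left 18 h at 37 C. Finally, ONE-Glo was added and luminescence read after 30 min at room temperature.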

[4] = qHTS assay to identify small molecule agonists of the estrogen related receptor (ERR) signaling pathway from Tox21 library (AID 1224849; calls by dose curve; also: nearly all actives have a fitted effect of over 15% in size); conditions: ERR reporter cell line, ONE-Glo luciferase, 18 h; at 92.4 µM (top of the series) unless noted
Method in brief: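 Quantitative HTS in agonist format: NTP ERR cell line, compounds transferred in DMSO after 6 h plating, 18 h incubation at 37 C, ONE-Glo luminescence endpoint.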

[5] = qHTS RealTime-Glo MT Cell Viability Assay in HepG2 cells - 24 hour (AID 1224867); also: nearly all actives have a fitted effect of over 50% in size
Method in brief: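 Real-time, nonlytic viability: 600 HepG2 cells/well mixed with NanoLuc enzyme plus prosubstrate; 5 h settle, compound (DMSO) added by pintool; luminescence monitored over 40 h at 37 C.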

[6] = qHTS RealTime-Glo MT Cell Viability Assay in HEK293 cells - 32 hour (AID 1224868); also: top concentration of the series differs between compounds; nearly all actives have a fitted effect of over 50% in size
Method in brief: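 Cells + reagent dispensed (600 cells/well, HEK293) → 5 h at 37 C/5% CO2 → 23 nL compound in DMSO pinned → 40 h at 37 C → luminescence read at 0, 8, 16, 24, 32, 40 h.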

[7] = A CellTox Green Cytotoxicity Assay to monitor cytotoxicity in HEK293 cells - 0 hour (AID 1224869); also: nearly all actives have a fitted effect of over 50% in size
Method in brief: (§1)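 Dead-cell fluorescence measured kinetically: asymmetric cyanine dye, HEK293, 600 cells/well, 5 h settle, 23 nL cpd/DMSO, 37 C, reads 0–40 h every 8 h.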

[8] = A CellTox Green Cytotoxicity Assay to monitor cytotoxicity in HEK293 cells - 40 hour (AID 1224871); also: nearly all actives have a fitted effect of over 45% in size; also: potency is read from the fitted curve at half-maximal effect
Method in brief: as §1

[9] = qHTS RealTime-Glo MT Cell Viability Assay in HepG2 cells - 40 hour (AID 1224870); also: nearly all actives have a fitted effect of over 50% in size
Method in brief: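 HepG2 cells mixed with RealTime-Glo MT reagents (NanoLuc plus cell-permeant prosubstrate) were seeded at 600 cells/well, incubated 5 h at 37 C/5% CO2, then pinned with compounds in DMSO; nonlytic luminescence tracked viability during 40 h treatment.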
% is scaled to controls: 0 for no effect and ±100 for the full control effect.

Oc1ccc(C(O)CNCCCCCCNCC(O)c2ccc(O)c(O)c2)cc1O (stereo unspecified)
inactive: outcome [1] | Potency [2] | Potency [3] | activity change, positive = activation [4] 1.29% [at 42.5 µM] | Potency [5] | Potency [6] | Potency [7] | Potency [8]

CCCCCCc1ccc(N)cc1
inactive: outcome [1] | activity change, positive = activation [4] -26.6% | Potency [5] | Potency [6] | Potency [7] | Potency [9] | Potency [8]

CCOC(=O)[C@H](CCc1ccccc1)N[C@H]1CCc2ccccc2N(CC(=O)O)C1=O
inactive: Potency [7]

CC(C)(C)c1ccc(OCC2CO2)cc1 (stereo unspecified)
inactive: outcome [1] | activity change, positive = activation [4] 3.37% | Potency [5] | Potency [6] | Potency [7]
active: Potency [8] 50 µM

CC1(C)CCC(C)(C)c2cc(NC(=O)c3ccc(C(=O)O)cc3)ccc21
inactive: outcome [1] | Potency [2] | Potency [5] | Potency [7] | Potency [9] | Potency [8]

Cc1ccc(C(C)c2ccc(C)c(C)c2)cc1C
inactive: outcome [1] | Potency [5] | Potency [6] | Potency [7] | Potency [9] | Potency [8]

CC(=O)CC(=O)c1ccccc1
inactive: outcome [1] | Potency [2] | Potency [3] | activity change, positive = activation [4] 14.5% | Potency [5] | Potency [7] | Potency [9] | Potency [8]

ClC(Cl)(Cl)c1ccc(C(Cl)(Cl)Cl)cc1
inactive: outcome [1] | Potency [5] | Potency [6] | Potency [7] | Potency [9]

CC(=O)Nc1ccc(/C=N/NC(N)=S)cc1
inactive: outcome [1] | Potency [2] | Potency [5] | Potency [6] | Potency [7] | Potency [8]

O=C(C(=O)c1ccc(Br)cc1)c1ccc(Br)cc1
inactive: activation [1] -1.03% [at 15.8 µM] | activity change, negative = cytotoxicity [2] 0.693% [at 31.6 µM] | activity change, positive = activation [4] 0.063% [at 19 µM] | activity change, negative = cytotoxicity [5] -0.799% [at 15.8 µM] | activity change, negative = cytotoxic [6] 3.98% [at 15.8 µM] | cytotoxicity [7] 1.99% [at 15.8 µM] | activity change, negative = cytotoxic [9] 6.88% [at 15.8 µM] | cytotoxicity increase [8] 0.336% [at 15.8 µM]
